# In all, about 2,300 compounds went through this assay and about 790 (34%) were called active. The rule behind the calls is not given here. The list shows a part of the results. A call without a number means that no potency is given here. Potency and affinity values are given separately.
# Experiment: THP-1 cell cytotoxicity, dose response, cytotoxicity control for non-replicating M. tuberculosis project (AID 489025)
# Conditions: THP-1 cell viability; series mostly up to 40 µM
row,Compound,outcome
1,Cc1cc(C)cc(OC(=O)CCN2C(=O)c3ccccc3C2=O)c1,inactive
2,O=C1c2ccccc2C(=O)N1CCOc1ccc(F)cc1,inactive
3,COc1cccc2cc(C(=O)c3ccc([N+](=O)[O-])cc3)oc12,inactive
4,O=C(c1ccc([N+](=O)[O-])o1)N1CCN(c2nc3ccc(F)cc3s2)CC1,inactive
5,C=CC[n+]1ccn(-c2nc3ccccc3nc2[N-]S(=O)(=O)c2cccs2)c1,inactive
6,CC(=O)CCC1CC(c2ccc(Cl)cc2)=NO1 (stereo unspecified),inactive
7,CCCCCCNC(=O)c1ccc(Br)o1,inactive
8,Cc1c(Cl)cccc1NC(=O)C(=O)NNC(=O)c1ccccc1F,inactive
9,CCOC(=O)c1c(NC(=O)COC(=O)c2ccccn2)sc2c1CCC2,inactive
10,O=C(Nc1nnc(-c2cc(Cl)ccc2Cl)o1)C1=COCCO1,inactive
11,O=C(CCN1C(=O)S/C(=C\c2ccc(F)cc2)C1=O)Nc1ccc(C(=O)O)c(O)c1,inactive
12,O=C(NNC(=O)c1ncc(Cl)c(Cl)c1Cl)c1ccc(F)cc1,inactive
13,CC1CCN(CCOCCSc2ccc(Cl)cc2)CC1,inactive
14,COc1ccc2cc(C(=O)NCc3ccccc3)c(=O)oc2c1,inactive
15,O=C(CCC1CCCC1)NCc1ccccn1,inactive
16,COc1ccc(NC(=O)COc2ccc3c(c2)CCC3)cc1,inactive
17,Cc1ccc(C2=N/C(=C\c3cccnc3)C(=O)O2)cc1,inactive
18,O=C1OC(/C=C/c2ccccc2)=NC/1=C\c1cccnc1,inactive
19,C=CCn1c(=O)c(C(=O)Nc2cccnc2)c(O)c2ccccc21,inactive
20,CCn1c(=O)c(C(=O)Nc2ncccc2C)c(O)c2ccccc21,inactive
21,Cc1cccnc1NC(=O)c1c(O)c2ccccc2n(C)c1=O,inactive
22,Cn1c(=O)c(Oc2ccc(Cl)cc2)c(O)c2ccccc21,inactive
23,COc1cc(C2C3=C(CC(C)(C)CC3=O)OC(N)=C2[N+](=O)[O-])ccc1O (stereo unspecified),inactive
24,CCCCOc1ccc(CSCCN)cc1Cl,inactive
25,O=C1N(c2ccc3c(c2)OCCO3)C(c2ccccc2)C1(F)F (stereo unspecified),inactive
26,NC(=O)COc1ccc2cc(-c3ccc(F)cc3)c(=O)oc2c1,inactive

row,Compound,outcome
1,Cc1n[nH]c(=S)n1/N=C/c1ccc(OCc2ccc(Cl)cc2Cl)cc1,inactive
2,CN1CCC(O)(c2cccs2)C(C(=O)c2cccs2)C1 (stereo unspecified),inactive
3,CC1CCN(C(=O)C2COc3ccccc3O2)CC1 (stereo unspecified),inactive
4,CCCn1c(=O)c(C(=O)N/N=C/c2ccccc2F)c(O)c2ccccc21,inactive
5,C/C(=N\Nc1nc2ccccc2[nH]1)c1ccc(N2CCOCC2)cc1,inactive
6,CCCCN(C/C=C/c1ccccc1OC)Cc1ccccc1,inactive
7,COc1ccc(N2C(=O)CC(Sc3nc4ccccc4s3)C2=O)cc1OC (stereo unspecified),inactive
8,O=C(COc1cccc2ccccc12)Nc1ccc(Cl)cc1C(=O)O,inactive
9,CCOc1cccc2cc(C(=O)NC(C)c3ccccc3)c(=N)oc12 (stereo unspecified),inactive
10,O=C(NCc1cccs1)c1cc(-c2ccc(O)cc2)on1,inactive
11,O=C(OCC(=O)N1CCCCC1)c1cc2ccccc2cc1O,inactive
12,Cc1cccc(NC(=O)CO/N=C/c2ccc3c(c2)OCO3)c1,inactive
13,Cc1csc(NC(=O)c2cc([N+](=O)[O-])cc([N+](=O)[O-])c2)n1,inactive
14,O=C(NCc1cccs1)c1ccc(Br)o1,inactive
15,O=C(Nc1ncccn1)c1ccc([N+](=O)[O-])o1,inactive
16,O=C(CN1CCN(c2ccc([N+](=O)[O-])cc2)CC1)Nc1ccccn1,inactive
17,COc1cccc(COC(=O)c2sc3nc4n(c(=O)c3c2C)CCC4)c1OC,inactive
18,O=C(Nc1ccc(-c2nc3ccccc3c(=O)o2)cc1)c1ccco1,inactive
19,O=C(N/N=C/c1ccc(OC(=O)c2ccco2)cc1)c1ccccn1,inactive
20,CC(C)(C)/C(O)=C/c1nc2ccccc2oc1=O,inactive
21,O=C1N/C(=N\c2ccccn2)SC1Cc1ccc(Cl)cc1 (stereo unspecified),inactive
22,COc1ccc(/C(=N/O)C(C)(C)NO)cc1,inactive
23,CO/N=C/CC(=O)c1ccc(OC)cc1,inactive
24,Cc1cc2nc(CSc3ccc(Cl)cc3)cc(=O)n2[nH]1,inactive
25,CSCCC(=O)N1CCCC(N2CCN(c3cccc(C(F)(F)F)c3)CC2)C1 (stereo unspecified),inactive
26,CCC(C)c1ccc(OCCn2ccnc2)cc1 (stereo unspecified),inactive

row,Compound,outcome
1,C/C(=C\C(=O)c1ccncc1)Nc1ccccc1O,inactive
2,CCOC(=O)c1ccc(NC(=O)CCSCCc2ccccn2)cc1,inactive
3,Cc1ccc(OCCCCc2c(C)n[nH]c2C)cc1,inactive
4,CC1CCc2c(sc3nc(CSc4ncn[nH]4)[nH]c(=O)c23)C1 (stereo unspecified),inactive
5,CC1CC(C)CN(CCOCCSc2ccc(Cl)cc2)C1 (stereo unspecified),inactive
6,Cc1cc(Cl)ccc1NNC(=O)c1cccs1,inactive
7,O=C(c1ccccc1)c1nc[nH]c1C(=O)Nc1ccccc1,inactive
8,CN(C)CCC(=O)N1c2ccccc2Sc2ccc(Cl)cc21,inactive
9,O=S1(=O)N=C(N/N=C/C=C/c2ccccc2)c2ccccc21,inactive
10,COc1ccc(OCc2n[nH]c(=S)o2)cc1,inactive
11,CCCCn1c(N)c(-c2nc3ccccc3o2)c2c([N+](=O)[O-])nn(CC)c(=O)c21,inactive
12,CCOCC(=O)Nc1ccc(C)c(Cl)c1,inactive
13,CSC1=N/C(=C\c2ccc(Br)o2)C(=O)S1,inactive
14,Cc1ccc(-c2nnc(C)c(N3CCCC3)n2)cc1,inactive
15,O=C(CN1CCN(c2ccccc2O)CC1)Nc1ccc2c(c1)CCC2,inactive
16,CCOc1ccc(OCCSc2ccc(S(=O)(=O)N3CCN(C)CC3)cn2)cc1,inactive
17,CC(C)c1ccc(OCC(=O)NCc2ccccc2)cc1,inactive
18,Cc1cc2cc(CNC(=O)COc3ccccc3)ccc2n1C,inactive
19,Cc1cccc(NC(=O)c2cc3ccccc3o2)c1,inactive
20,Cc1cc(C(=O)N/N=C/C=C/c2ccccc2)c(C)o1,inactive
21,Cc1nonc1C(=O)N/N=C/c1ccc([N+](=O)[O-])o1,inactive
22,COc1ccc(NC(=O)c2cc3ccccc3o2)cc1,inactive
23,NC(=O)COC(=O)c1sc2ccccc2c1Cl,inactive
24,O=C(Nc1ccc(Cl)c(Cl)c1)O/N=C/c1ccncc1,inactive
25,O=C(NC1CC2CCC1C2)C1COc2ccccc2O1 (stereo unspecified),inactive
26,O=C(NCc1ccccc1)c1cc2ccccc2oc1=O,inactive

row,Compound,outcome
1,O=C(NCCc1cccc(Cl)c1)c1cc2ccccc2oc1=O,inactive
2,O=C(O)c1ccc(-n2nc(C(F)(F)F)c3c2CCCC3)cc1,inactive
3,O=C(COc1ccc2ccccc2c1)Nc1ccncc1,inactive
4,S=c1[nH]cnc2sc(-c3ccccc3)cc12,inactive
5,CCOC(=O)c1csc(COc2ccccc2Cl)n1,inactive
6,CCn1c(-c2ccco2)nc2ccccc21,inactive
7,Clc1ccccc1OCc1nnc(-c2ccccc2)o1,inactive
8,COc1cccc(COC(=O)CCNC(=O)c2ccc(Br)cc2)c1OC,inactive
9,CC(=O)c1ccc(NC(=O)C(Cc2ccccc2)n2cccc2)cc1 (stereo unspecified),inactive
10,Cc1cc(NC(=O)COc2ccccc2)ccc1Cl,inactive
11,CCOc1cc(-c2nnc(NC(=O)c3ccco3)o2)cc(OCC)c1OCC,inactive
12,Cc1cc(C)c(OCC(=O)Nc2nnc(-c3ccco3)o2)c(C)c1,inactive
13,Cc1ccsc1C(=O)OCC(=O)Nc1nnc(-c2ccccc2)o1,inactive
14,O=C(Nc1nnc(C2=COCCO2)o1)c1ccc(Cc2ccccc2)cc1,inactive
15,O=C(NC1CCCC1)c1cc(-c2cccs2)on1,inactive
16,CCc1ccc(NC(=O)CCc2ccc(C)o2)cc1,inactive
17,C=CCn1c(O)c(C(C)=Nc2ccc(C(=O)OCC)cc2)c(=O)[nH]c1=O,inactive
18,Oc1ccc2cc(Br)ccc2c1CN1CCCC1,inactive
19,Cc1ccc(S(=O)(=O)NCC(=O)OCCOc2cccc(Cl)c2)cc1,inactive
20,O=C(Nc1nnc(-c2ccccc2Cl)o1)c1ccco1,inactive
21,O=C(Nc1nnc(-c2ccccc2Cl)o1)c1cccnc1,inactive
22,CC(C)OC(=O)c1cc(C(=O)c2cc(Cl)ccc2O)coc1=N,inactive
23,COc1c[nH]n(C2CCCCC2)c(=O)c1=O,inactive
24,Cc1ccc(N=N/C(=C\O)C(=O)c2ccncc2)cc1,inactive
25,O=C(NNC1CC(=O)N(c2ccccc2)C1=O)c1ccco1 (stereo unspecified),inactive
26,NC(=O)N/N=C/c1ccccc1OC(=O)c1cc2ccccc2oc1=O,inactive

row,Compound,outcome
1,Cc1ccc(C(=O)N2N=C(CC(C)C)CC2(O)C(F)(F)F)o1 (stereo unspecified),inactive
2,Cn1nnc(NC(=O)COc2ccc(C3CCCCC3)cc2)n1,inactive
3,Cc1cc(O)c(-c2cc(O)c(C)cc2O)cc1O,inactive
4,COc1ccc(-c2nnc(NC(=O)C3=COCCO3)o2)cc1,inactive
5,COc1ccc(-c2nnc(SCC(C)C)o2)cc1,inactive
6,Cc1ccn2nc(S(=O)(=O)Nc3c(F)cccc3F)nc2n1,inactive
7,CC(=O)Nc1ccc(NC(=O)c2cc([N+](=O)[O-])cc([N+](=O)[O-])c2)cc1,inactive
8,COc1cccc(NC(=O)c2ccc(-c3ccc([N+](=O)[O-])cc3)o2)c1,inactive
9,COc1ccc(CNC(=O)c2cc3cccc(O)c3oc2=N)cc1,inactive
10,CCOC(=O)COc1ccc2c(=O)c(-c3ccccc3OC)coc2c1,inactive
11,COC(=O)COc1ccc(-c2nn(C)c(=O)c3ccccc23)cc1,inactive
12,O=C(CNC(=O)c1ccco1)OCc1ccc(C(=O)Oc2ccccc2)cc1,inactive
13,CCOC(=O)c1ccc(NC2OC(=O)c3ccccc32)cc1 (stereo unspecified),inactive
14,CCOC(=O)CC(=O)Nc1ccc(C(=O)OCC)cc1,inactive
15,c1ccc(C2=Nc3ccccc3OC2)cc1,inactive
16,O=C(N/N=C/c1ccccn1)c1ccccc1,inactive
17,C/C(=N\Nc1ccc(Cl)cc1)c1ccccn1,inactive
18,O=C(CCc1c[nH]c2ccccc12)Nc1ncccc1O,inactive
19,CC(C)c1ccc(/C=N/NC(=O)c2ccccn2)cc1,inactive
20,O=C(N/N=C/c1ccccn1)c1cccc(S(=O)(=O)Nc2ccccc2Cl)c1,inactive
21,COc1cc(/C=N/NC(=O)c2ccccn2)ccc1OC(=O)c1cccs1,inactive
22,Cc1ccnc(NC(=O)CCc2c[nH]c3ccccc23)c1,inactive

# Source: PubChem BioAssay AID489025 (Southern Research Specialized Biocontainment Screening …, 2010)
